# Key:
# Assay in all cases: DAPPL (digital affinity profiling via proximity ligation, sequencing); 10 mM Tris-HCl pH 7.5, 50 mM NaCl, 1 mM DTT, 4% glycerol, room temperature, 30 min; GST-TFs on glutathione beads, 16-mer random dsDNA library, 0.1% formaldehyde crosslink after washing; high values mean tight binding
# FEV = target: T1, FEV (Homo sapiens, UniProt Q99581 1-238); details: protein: recombinant; tags: N-terminal GST; dsDNA, one strand shown
# T1 sequence: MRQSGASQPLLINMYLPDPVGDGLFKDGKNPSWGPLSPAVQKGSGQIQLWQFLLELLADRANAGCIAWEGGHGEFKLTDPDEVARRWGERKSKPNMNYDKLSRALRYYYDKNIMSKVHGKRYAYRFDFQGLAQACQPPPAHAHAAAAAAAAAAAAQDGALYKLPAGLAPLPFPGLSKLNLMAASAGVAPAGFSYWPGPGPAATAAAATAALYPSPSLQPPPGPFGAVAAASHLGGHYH
# Procedure, shortened: (§1)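 Binding signal is defined as a hexamer's read frequency for one factor over its frequency for the tag-only sample. To obtain reads, GST-fused human transcription factors were expressed in yeast, captured on glutathione beads, barcoded with DNA and pooled with that sample. Pools met 200 nmole of a 16-mer random double-stranded DNA library in Tris/NaCl/DTT/glycerol buffer for 30 min at room temperature before washing, 0.1% formaldehyde crosslinking, proximity ligation (BsaI/T4 ligase, 1 h, 37 °C), PCR and Illumina NextSeq500 sequencing.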
# ETV5 = ETV5 (Homo sapiens, UniProt P41161 1-510); details: protein: recombinant; tags: N-terminal GST; dsDNA, one strand shown
# Procedure, shortened: as §1
# HSF1 = HSF1 (Homo sapiens, UniProt Q00613 1-529); details: protein: recombinant; tags: N-terminal GST; chain copies: 3; dsDNA, one strand shown
# Procedure, shortened: as §1
# SPIC = target: T2, SPIC (Homo sapiens, UniProt Q8N5J4 1-248); details: protein: recombinant; tags: N-terminal GST; dsDNA, one strand shown
# T2 sequence: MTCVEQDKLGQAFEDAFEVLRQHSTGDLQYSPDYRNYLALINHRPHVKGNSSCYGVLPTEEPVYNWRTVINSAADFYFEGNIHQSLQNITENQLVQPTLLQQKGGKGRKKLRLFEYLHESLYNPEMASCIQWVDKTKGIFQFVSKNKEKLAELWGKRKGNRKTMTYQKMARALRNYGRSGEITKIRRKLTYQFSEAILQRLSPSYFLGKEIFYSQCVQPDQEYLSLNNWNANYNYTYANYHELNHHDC
# Procedure, shortened: as §1
# ELF4 = ELF4 (Homo sapiens, UniProt Q99607 1-663); details: protein: recombinant; tags: N-terminal GST; dsDNA, one strand shown
# Procedure, shortened: as §1
# ELK4 = target: T3, ELK4 (Homo sapiens, UniProt P28324-2 1-405); details: protein: recombinant; tags: N-terminal GST; dsDNA, one strand shown
# T3 sequence: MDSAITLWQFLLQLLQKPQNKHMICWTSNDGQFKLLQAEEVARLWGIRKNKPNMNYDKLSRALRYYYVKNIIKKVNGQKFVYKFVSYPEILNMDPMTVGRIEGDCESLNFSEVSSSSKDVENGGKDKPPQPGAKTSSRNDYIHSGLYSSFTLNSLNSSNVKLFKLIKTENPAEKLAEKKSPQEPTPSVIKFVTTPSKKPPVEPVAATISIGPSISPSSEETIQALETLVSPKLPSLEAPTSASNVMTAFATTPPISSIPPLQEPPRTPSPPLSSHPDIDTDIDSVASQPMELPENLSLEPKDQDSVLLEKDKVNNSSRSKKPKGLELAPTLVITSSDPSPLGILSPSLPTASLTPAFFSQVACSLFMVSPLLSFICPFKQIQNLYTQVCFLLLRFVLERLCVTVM
# Procedure, shortened: as §1
# ETV2 = target: T4, ETV2 (Homo sapiens, UniProt O00321 1-342); details: protein: recombinant; tags: N-terminal GST; dsDNA, one strand shown
# T4 sequence: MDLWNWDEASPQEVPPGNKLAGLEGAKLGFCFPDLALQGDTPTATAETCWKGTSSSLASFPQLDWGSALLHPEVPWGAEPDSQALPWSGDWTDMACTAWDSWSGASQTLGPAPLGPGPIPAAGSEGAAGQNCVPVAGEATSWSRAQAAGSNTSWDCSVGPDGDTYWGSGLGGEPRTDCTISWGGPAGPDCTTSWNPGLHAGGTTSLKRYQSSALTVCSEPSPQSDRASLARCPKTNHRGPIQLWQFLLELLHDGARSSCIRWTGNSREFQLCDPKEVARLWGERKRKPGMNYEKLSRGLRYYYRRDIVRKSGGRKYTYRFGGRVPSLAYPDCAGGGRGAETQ
# Procedure, shortened: as §1
# ELF3 = target: T5, ELF3 (Homo sapiens, UniProt P78545 1-371); details: protein: recombinant; tags: N-terminal GST; dsDNA, one strand shown
# T5 sequence: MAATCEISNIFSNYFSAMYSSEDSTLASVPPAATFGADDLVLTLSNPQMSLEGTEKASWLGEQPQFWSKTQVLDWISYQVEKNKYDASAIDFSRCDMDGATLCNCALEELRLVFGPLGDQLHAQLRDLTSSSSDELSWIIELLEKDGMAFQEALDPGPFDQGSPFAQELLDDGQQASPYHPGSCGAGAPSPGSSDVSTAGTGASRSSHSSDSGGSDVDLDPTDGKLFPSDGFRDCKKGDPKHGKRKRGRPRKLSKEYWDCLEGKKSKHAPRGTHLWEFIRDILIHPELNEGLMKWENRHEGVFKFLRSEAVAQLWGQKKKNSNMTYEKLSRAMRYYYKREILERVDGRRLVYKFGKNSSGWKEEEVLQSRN
# Procedure, shortened: as §1
# CRX = CRX (Homo sapiens, UniProt O43186 1-299); details: protein: recombinant; tags: N-terminal GST; dsDNA, one strand shown
# Procedure, shortened: as §1
# ETV1 = ETV1 (Homo sapiens, UniProt P50549 1-477); details: protein: recombinant; tags: N-terminal GST; dsDNA, one strand shown
# Procedure, shortened: as §1
# ERF = target: T6, ERF (Homo sapiens, UniProt P50548 1-548); details: protein: recombinant; tags: N-terminal GST; dsDNA, one strand shown
# T6 sequence: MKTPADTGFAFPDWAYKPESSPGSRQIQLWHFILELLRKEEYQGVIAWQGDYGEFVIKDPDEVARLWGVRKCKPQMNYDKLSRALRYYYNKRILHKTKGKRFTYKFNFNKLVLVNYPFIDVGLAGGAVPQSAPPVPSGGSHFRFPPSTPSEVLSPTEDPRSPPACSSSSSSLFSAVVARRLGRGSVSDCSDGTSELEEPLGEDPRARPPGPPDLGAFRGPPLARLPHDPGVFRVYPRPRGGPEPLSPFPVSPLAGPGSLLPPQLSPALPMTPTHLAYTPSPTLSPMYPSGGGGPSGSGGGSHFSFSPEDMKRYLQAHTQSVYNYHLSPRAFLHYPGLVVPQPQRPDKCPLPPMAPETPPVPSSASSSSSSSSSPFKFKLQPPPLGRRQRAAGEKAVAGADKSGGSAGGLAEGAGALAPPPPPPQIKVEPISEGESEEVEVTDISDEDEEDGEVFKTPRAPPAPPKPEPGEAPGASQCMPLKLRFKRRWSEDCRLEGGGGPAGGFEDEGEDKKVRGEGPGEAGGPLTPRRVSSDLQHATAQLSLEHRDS
# Procedure, shortened: as §1
# ETV3L = target: T7, ETV3L (Homo sapiens, UniProt Q6ZN32 1-361); details: protein: recombinant; tags: N-terminal GST; dsDNA, one strand shown
# T7 sequence: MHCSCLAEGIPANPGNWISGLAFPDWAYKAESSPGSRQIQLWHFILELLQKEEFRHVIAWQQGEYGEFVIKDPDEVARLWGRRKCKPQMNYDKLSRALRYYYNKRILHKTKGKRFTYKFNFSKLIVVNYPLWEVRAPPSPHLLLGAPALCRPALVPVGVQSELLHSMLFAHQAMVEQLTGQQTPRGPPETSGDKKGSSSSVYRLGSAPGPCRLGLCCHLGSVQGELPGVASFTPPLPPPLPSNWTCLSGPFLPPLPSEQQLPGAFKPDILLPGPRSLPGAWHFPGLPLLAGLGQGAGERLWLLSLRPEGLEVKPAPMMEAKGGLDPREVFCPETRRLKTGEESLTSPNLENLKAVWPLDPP
# Procedure, shortened: as §1
# ETS2 = target: T8, ETS2 (Homo sapiens, UniProt P15036 1-469); details: protein: recombinant; tags: N-terminal GST; dsDNA, one strand shown
# T8 sequence: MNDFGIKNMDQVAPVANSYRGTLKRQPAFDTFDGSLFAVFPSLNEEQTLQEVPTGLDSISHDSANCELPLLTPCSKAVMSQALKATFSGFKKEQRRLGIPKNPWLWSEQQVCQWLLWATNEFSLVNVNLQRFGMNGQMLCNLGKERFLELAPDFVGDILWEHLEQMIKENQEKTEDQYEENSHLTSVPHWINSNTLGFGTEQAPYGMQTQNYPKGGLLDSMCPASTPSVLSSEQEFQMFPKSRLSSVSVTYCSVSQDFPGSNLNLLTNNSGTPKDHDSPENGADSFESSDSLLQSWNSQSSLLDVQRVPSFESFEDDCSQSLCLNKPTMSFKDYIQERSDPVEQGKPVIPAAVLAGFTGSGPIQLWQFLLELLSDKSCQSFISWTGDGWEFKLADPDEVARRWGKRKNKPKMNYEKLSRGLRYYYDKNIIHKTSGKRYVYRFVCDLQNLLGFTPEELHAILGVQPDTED
# Procedure, shortened: as §1
# SPDEF = target: T9, SPDEF (Homo sapiens, UniProt O95238 1-335); details: protein: recombinant; tags: N-terminal GST; dsDNA, one strand shown
# T9 sequence: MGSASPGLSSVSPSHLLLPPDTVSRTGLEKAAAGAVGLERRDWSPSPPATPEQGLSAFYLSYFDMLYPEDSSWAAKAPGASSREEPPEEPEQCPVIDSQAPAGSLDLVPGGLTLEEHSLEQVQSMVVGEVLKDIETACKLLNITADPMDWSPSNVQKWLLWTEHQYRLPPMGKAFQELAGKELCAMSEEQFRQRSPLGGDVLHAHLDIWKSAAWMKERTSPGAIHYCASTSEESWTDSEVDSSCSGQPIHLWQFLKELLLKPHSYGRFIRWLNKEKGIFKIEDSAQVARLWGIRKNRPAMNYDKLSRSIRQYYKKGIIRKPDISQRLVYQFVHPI
# Procedure, shortened: as §1
# ETV7 = target: T10, ETV7 (Homo sapiens, UniProt Q9Y603 1-341); details: protein: recombinant; tags: N-terminal GST; dsDNA, one strand shown
# T10 sequence: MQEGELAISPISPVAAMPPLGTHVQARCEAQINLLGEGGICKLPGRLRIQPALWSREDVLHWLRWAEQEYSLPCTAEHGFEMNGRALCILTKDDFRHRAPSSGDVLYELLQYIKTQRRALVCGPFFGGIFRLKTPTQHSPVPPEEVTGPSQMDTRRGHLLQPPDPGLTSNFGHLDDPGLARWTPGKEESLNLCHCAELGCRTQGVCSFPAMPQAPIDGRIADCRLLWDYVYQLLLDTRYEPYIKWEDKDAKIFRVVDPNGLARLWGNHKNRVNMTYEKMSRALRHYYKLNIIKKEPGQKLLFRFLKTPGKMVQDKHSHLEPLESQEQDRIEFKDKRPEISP
# Procedure, shortened: as §1
# ELF5 = target: T11, ELF5 (Homo sapiens, UniProt Q9UKW6-2 1-255); details: protein: recombinant; tags: N-terminal GST; dsDNA, one strand shown
# T11 sequence: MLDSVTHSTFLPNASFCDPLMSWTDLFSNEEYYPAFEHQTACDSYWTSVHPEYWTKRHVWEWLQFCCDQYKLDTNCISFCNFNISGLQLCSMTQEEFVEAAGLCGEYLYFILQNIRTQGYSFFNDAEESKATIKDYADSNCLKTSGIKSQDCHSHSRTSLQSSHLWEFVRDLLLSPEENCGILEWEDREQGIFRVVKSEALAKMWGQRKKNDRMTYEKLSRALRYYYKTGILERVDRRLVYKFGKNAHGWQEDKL
# Procedure, shortened: as §1
# ETV3 = target: T12, ETV3 (Homo sapiens, UniProt P41162-2 1-143); details: protein: recombinant; tags: N-terminal GST; dsDNA, one strand shown
# T12 sequence: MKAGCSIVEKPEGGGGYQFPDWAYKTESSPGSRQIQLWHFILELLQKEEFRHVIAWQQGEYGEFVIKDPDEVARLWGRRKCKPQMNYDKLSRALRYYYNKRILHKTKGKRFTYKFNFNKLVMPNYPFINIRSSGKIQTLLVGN
# Procedure, shortened: as §1
# ETV6 = ETV6 (Homo sapiens, UniProt P41212 1-452); details: protein: recombinant; tags: N-terminal GST; dsDNA, one strand shown
# Procedure, shortened: as §1
# Chain of ETV6 (P41212 whole entry): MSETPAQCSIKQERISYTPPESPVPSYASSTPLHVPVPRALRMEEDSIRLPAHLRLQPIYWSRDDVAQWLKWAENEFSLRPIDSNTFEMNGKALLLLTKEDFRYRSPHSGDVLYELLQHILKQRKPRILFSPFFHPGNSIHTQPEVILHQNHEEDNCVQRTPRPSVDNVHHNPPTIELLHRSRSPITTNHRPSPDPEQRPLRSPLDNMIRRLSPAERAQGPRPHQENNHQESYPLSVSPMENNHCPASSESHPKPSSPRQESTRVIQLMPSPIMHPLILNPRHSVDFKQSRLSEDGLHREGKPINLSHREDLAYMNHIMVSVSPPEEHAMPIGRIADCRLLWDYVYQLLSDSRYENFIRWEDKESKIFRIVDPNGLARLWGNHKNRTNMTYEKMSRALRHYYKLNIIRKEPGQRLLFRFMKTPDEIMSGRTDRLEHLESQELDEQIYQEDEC
# Chain of ETV1 (P50549 whole entry): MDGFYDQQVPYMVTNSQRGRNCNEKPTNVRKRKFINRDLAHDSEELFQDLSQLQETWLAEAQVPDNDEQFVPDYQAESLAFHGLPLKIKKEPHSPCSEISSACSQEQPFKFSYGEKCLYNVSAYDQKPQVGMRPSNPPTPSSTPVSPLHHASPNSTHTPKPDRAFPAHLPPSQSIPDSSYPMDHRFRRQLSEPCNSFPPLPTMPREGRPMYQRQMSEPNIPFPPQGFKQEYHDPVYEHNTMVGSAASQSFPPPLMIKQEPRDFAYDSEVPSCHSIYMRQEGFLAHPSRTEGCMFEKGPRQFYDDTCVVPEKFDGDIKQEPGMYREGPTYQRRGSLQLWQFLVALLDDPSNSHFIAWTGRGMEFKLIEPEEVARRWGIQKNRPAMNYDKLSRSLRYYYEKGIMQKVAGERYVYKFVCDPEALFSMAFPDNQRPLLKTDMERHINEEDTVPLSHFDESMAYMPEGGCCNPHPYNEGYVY
# Chain of ELF4 (Q99607 whole entry): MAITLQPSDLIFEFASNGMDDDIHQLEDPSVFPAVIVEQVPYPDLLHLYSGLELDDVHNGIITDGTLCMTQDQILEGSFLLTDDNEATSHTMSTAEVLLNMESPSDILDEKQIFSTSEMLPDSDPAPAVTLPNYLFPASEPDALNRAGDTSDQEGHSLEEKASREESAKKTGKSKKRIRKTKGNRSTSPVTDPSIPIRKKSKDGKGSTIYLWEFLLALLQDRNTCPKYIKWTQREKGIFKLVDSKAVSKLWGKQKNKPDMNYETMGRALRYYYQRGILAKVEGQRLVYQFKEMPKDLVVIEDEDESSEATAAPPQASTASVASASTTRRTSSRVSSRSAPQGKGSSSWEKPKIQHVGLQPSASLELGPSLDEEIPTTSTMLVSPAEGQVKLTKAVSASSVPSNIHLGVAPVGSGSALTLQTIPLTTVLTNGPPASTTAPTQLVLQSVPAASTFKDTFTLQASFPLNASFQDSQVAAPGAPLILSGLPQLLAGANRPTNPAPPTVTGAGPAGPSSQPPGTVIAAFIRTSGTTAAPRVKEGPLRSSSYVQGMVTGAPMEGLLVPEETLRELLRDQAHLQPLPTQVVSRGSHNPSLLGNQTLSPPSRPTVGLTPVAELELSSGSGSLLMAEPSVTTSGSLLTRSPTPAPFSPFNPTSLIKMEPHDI
# Chain of HSF1 (Q00613 whole entry): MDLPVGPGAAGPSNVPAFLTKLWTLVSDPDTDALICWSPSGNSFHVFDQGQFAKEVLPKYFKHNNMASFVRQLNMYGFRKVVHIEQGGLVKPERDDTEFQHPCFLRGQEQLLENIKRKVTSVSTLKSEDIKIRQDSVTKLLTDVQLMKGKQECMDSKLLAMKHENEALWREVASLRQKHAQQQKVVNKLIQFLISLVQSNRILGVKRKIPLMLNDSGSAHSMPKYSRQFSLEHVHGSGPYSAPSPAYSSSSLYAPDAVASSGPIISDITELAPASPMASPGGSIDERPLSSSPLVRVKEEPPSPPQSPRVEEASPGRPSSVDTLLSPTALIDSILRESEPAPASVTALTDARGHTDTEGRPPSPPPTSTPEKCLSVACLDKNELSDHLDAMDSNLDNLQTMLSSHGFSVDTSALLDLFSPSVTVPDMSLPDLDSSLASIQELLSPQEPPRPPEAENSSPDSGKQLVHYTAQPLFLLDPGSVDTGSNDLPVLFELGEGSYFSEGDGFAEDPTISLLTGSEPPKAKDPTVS
# Chain of ETV5 (P41161 whole entry): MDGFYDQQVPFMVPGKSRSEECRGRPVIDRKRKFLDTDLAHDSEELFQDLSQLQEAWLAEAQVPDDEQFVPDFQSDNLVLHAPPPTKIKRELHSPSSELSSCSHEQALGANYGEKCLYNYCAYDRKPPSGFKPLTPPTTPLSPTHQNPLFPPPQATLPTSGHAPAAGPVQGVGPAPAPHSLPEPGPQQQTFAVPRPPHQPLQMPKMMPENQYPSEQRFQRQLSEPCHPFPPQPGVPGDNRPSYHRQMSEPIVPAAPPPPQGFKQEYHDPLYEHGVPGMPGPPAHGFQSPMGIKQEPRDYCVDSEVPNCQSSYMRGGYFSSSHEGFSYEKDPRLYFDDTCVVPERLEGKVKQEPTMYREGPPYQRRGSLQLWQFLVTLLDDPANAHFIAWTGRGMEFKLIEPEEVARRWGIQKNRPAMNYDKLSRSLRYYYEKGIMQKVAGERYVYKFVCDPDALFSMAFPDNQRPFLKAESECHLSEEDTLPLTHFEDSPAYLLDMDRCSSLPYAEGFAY
# Chain of CRX (O43186 whole entry): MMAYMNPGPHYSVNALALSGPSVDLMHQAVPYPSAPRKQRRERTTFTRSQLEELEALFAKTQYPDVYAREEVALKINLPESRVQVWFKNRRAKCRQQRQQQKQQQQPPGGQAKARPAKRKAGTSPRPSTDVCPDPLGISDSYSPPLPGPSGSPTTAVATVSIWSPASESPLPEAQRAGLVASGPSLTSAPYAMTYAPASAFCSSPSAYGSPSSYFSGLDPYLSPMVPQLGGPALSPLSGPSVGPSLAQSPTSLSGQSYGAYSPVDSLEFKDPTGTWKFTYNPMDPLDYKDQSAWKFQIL
sequence,measurement,setting,value
CTGCAA,binding signal,FEV,"1.29 fold enrichment (6-mer frequency, TF over GST control)"
same,binding signal,ETV5,"1.3 fold enrichment (6-mer frequency, TF over GST control)"
same,binding signal,HSF1,"1.14 fold enrichment (6-mer frequency, TF over GST control)"
same,binding signal,SPIC,"1.2 fold enrichment (6-mer frequency, TF over GST control)"
same,binding signal,ELF4,"1.23 fold enrichment (6-mer frequency, TF over GST control)"
same,binding signal,ELK4,"1.32 fold enrichment (6-mer frequency, TF over GST control)"
same,binding signal,ETV2,"1.07 fold enrichment (6-mer frequency, TF over GST control)"
same,binding signal,ELF3,"1.4 fold enrichment (6-mer frequency, TF over GST control)"
same,binding signal,CRX,"1.05 fold enrichment (6-mer frequency, TF over GST control)"
same,binding signal,ETV1,"1.24 fold enrichment (6-mer frequency, TF over GST control)"
same,binding signal,ERF,"1.28 fold enrichment (6-mer frequency, TF over GST control)"
same,binding signal,ETV3L,"1.35 fold enrichment (6-mer frequency, TF over GST control)"
same,binding signal,ETS2,"1.31 fold enrichment (6-mer frequency, TF over GST control)"
same,binding signal,SPDEF,"1.11 fold enrichment (6-mer frequency, TF over GST control)"
same,binding signal,ETV7,"1.16 fold enrichment (6-mer frequency, TF over GST control)"
same,binding signal,ELF5,"1.17 fold enrichment (6-mer frequency, TF over GST control)"
same,binding signal,ETV3,"1.26 fold enrichment (6-mer frequency, TF over GST control)"
same,binding signal,ETV6,"1.33 fold enrichment (6-mer frequency, TF over GST control)"
